From the supplement of paper PMC3334620
The full ranking holds about 33,000 sequences; the median of “E-score (-0.5 to 0.5)” is about -0.053, and the highest 2% start at about 0.37. The sample as a whole holds a higher share of the highest values than the screen did.

biological target: Hap1 (UniProt P0CE41); assay: PBM E-score (8-mer binding enrichment) (E-score (-0.5 to 0.5)); higher = stronger / more preferred TF binding; conditions: protein concentration: 200 nM; construct: GST-DNA-binding domain
How it was run: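 Bound GST-tagged yeast transcription factors, applied at about 100-200 nM to double-stranded universal all-10-mer Agilent arrays, were detected with fluorescent anti-GST. Scans were normalised with masliner. A modified Wilcoxon-Mann-Whitney statistic, the E-score, was assigned to each ungapped eight-base word pooled with its reverse complement by the Universal PBM Analysis Suite.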

UniProt P0CE41, sequence (P0CE41 whole entry, the tested form may be a part): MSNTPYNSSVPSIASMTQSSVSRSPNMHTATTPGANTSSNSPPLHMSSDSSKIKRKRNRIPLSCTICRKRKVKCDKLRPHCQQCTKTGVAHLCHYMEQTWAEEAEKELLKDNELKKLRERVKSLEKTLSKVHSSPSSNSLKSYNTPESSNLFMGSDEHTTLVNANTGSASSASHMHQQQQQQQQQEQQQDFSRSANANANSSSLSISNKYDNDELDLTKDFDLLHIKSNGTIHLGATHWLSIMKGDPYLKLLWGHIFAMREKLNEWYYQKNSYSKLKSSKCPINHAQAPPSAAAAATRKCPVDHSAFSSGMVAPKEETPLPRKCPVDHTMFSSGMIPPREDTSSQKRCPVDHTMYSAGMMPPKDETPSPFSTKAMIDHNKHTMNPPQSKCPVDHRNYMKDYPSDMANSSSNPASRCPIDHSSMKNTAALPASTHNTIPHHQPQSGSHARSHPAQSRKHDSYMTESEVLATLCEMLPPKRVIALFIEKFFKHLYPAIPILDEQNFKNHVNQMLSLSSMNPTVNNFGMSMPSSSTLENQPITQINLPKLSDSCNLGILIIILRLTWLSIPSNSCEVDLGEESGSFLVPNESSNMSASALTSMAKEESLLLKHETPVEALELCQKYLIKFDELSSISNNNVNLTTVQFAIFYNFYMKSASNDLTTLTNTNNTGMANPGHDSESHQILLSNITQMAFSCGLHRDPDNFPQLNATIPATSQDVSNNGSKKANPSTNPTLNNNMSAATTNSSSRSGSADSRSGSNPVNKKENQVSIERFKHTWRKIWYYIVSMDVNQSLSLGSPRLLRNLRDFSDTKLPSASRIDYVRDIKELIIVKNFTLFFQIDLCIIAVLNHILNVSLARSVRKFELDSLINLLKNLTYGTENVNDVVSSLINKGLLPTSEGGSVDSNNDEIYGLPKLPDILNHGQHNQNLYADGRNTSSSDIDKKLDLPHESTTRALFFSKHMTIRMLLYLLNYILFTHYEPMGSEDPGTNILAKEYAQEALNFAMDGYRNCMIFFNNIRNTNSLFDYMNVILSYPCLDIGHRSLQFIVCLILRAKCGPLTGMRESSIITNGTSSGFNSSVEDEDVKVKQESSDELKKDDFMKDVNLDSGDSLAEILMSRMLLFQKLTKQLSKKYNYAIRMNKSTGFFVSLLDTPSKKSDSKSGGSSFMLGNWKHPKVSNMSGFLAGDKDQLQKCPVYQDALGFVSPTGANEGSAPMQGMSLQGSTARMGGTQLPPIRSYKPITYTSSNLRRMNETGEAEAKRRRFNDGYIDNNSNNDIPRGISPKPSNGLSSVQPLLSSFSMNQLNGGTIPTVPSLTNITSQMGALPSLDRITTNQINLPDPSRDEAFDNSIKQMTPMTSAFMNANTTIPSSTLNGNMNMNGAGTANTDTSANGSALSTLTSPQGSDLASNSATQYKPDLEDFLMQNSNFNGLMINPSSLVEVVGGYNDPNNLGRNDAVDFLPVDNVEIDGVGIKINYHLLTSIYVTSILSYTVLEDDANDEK

| Sequence | PBM E-score |
| --- | --- |
| GCCCGAGA | 0.391 |
| AGAATTCT | 0.108 |
| ACCTCTCG | -0.0768 |
| CCGTAGCG | 0.27 |
| CCGGTCCG | 0.42 |
| CTGGTGAC | -0.288 |
| CTCTGGCA | -0.217 |
| AATTTCCC | 0.06 |
| AATCGCAC | -0.23 |
| TCATAGGA | -0.112 |
| AATATCCC | 0.109 |
| ACAATCAT | -0.0714 |
| AATTGCAC | -0.191 |
| ATGAGTTA | -0.207 |
| GTCATCAC | -0.249 |
| AGGACGAC | -0.143 |
| GCTCCGAA | 0.367 |
| ATCGAATG | -0.076 |
| ATGAAGTG | -0.133 |
| GAAACGGA | 0.277 |
| CTACTACC | 0.068 |
| GTCCACTA | -0.102 |
| TAGATAGA | -0.111 |
| ACATTGAC | -0.114 |
| CTAAATCC | 0.386 |

| Sequence | PBM E-score |
| --- | --- |
| AAATTCCG | 0.376 |
| CGGAGATA | 0.495 |
| CGTCCGCC | 0.281 |
| ATATATCC | 0.399 |
| CCTAGGGA | -0.112 |
| ACTAAAGG | -0.181 |
| CCGGAAAA | 0.432 |
| CGGAGCAC | 0.196 |
| ACCCGGCG | 0.283 |
| CTCTCATC | -0.159 |
| CCGATGTC | 0.295 |
| AGGCTGTG | -0.019 |
| CGGCGCAC | 0.259 |
| CGTCCGGC | 0.41 |
| ATTTTCCG | 0.413 |
| CATCCGAG | 0.265 |
| AATGATCA | -0.179 |
| CGGATGGA | 0.238 |
| ACCGTCCG | 0.381 |
| ATGTGGAC | -0.149 |
| TCCGGTAA | 0.442 |
| CACCGGAC | 0.417 |
| ACCGGAAC | 0.403 |
| CAGTCGAA | -0.204 |
| CACCGATG | 0.196 |

| Sequence | PBM E-score |
| --- | --- |
| AAGCCGAC | 0.298 |
| TCTCCACA | -0.243 |
| CGAGAAAC | 0.187 |
| AGCGGTAA | 0.247 |
| AACCGGTA | 0.331 |
| AGGACACA | -0.0409 |
| CACCTGTA | -0.173 |
| AATAGTAT | 0.103 |
| GACCGAAA | 0.385 |
| CGGGGCAA | 0.198 |
| AGGGCTTA | -0.203 |
| ACGGCCCT | -0.0855 |
| CTGCCGGC | 0.322 |
| ACCCATGC | -0.249 |
| ACAATCCC | 0.254 |
| CTGCTCCA | -0.239 |
| GCGGACCC | 0.266 |
| CGAGTTAC | -0.0647 |
| AAGCGGAG | -0.0297 |
| GCAAGGAC | -0.115 |
| CCGCCTTA | -0.0179 |
| CGCGAGCA | -0.126 |
| CGGTATTA | 0.412 |
| ATACCGTC | 0.0985 |
| CCAGGTTC | -0.153 |

| Sequence | PBM E-score |
| --- | --- |
| CGGAGTTC | 0.394 |
| CCCCGACG | 0.379 |
| CACGTCAC | -0.125 |
| ATTTTCGG | 0.396 |
| ACCGGCAA | 0.272 |
| CGGACCGA | 0.423 |
| GTAACGCA | 0.0607 |
| ACCCGGTG | 0.249 |
| CATCCCCG | 0.356 |
| ACACTGAA | -0.0306 |
| CCGCTATA | 0.27 |
| AAAGCCGC | 0.305 |
| ACTGCCGA | 0.261 |
| ACCCGTAC | 0.0493 |
| CCGGGAGA | 0.29 |
| GCCCCGGA | 0.391 |
| AAACTCCT | -0.1 |
| GCTCCGAC | 0.212 |
| TTAGAAAA | -0.0981 |
| TGCTCAAA | -0.145 |
| CGTATCGC | 0.208 |
| GAACCGGC | 0.239 |
| ACATCCTG | -0.0661 |
| GCCCGGGA | 0.316 |
| ATCGGCCC | 0.379 |

| Sequence | PBM E-score |
| --- | --- |
| GGGTCCAA | 0.15 |
| TCCGTTAA | 0.408 |
| CACTGGAA | -0.275 |
| CGTCGGAG | 0.313 |
| CGGAGCTC | 0.313 |
| AGGACGTA | 0.00968 |
| CGGTGAGC | 0.0638 |
| CCCGCCGA | 0.323 |
| GAGCGCAA | -0.175 |
| ATTTGGTC | 0.141 |
| CCGGCGGC | 0.364 |
| TAAGCCGA | 0.382 |
| CGGCCGTC | 0.277 |
| AATCTCCG | 0.476 |
| ACGGCCCG | 0.249 |
| ACATCCGT | 0.213 |
| AGCTCGAC | -0.227 |
| GCCCCGAA | 0.333 |
| TACCATGA | -0.347 |
| ACCGTCCC | 0.141 |
| ACGCCGGC | 0.405 |
| CGGCTTAG | 0.229 |
| ACAACTTC | 0.00956 |
| GGCCGTAA | 0.377 |
| CAGTAAAC | 0.00777 |

| Sequence | PBM E-score |
| --- | --- |
| TCAAAAGA | -0.152 |
| ACCCGGGT | 0.393 |
| ATCGCCCG | 0.372 |
| ACTTCGGC | 0.377 |
| ATAGGGAG | -0.147 |
| CGTTTACA | -0.145 |
| GGATCGGA | 0.384 |
| ACTCCGCA | 0.156 |
| ATCCCCCC | -0.00218 |
| ACCACTTA | -0.00971 |
| ATCGGAGG | 0.227 |
| AGGAAACA | -0.0825 |
| ATCGGATC | 0.339 |
| AAACCCCC | 0.0478 |
| ACTCCGCC | 0.306 |
| ACGCCCGC | 0.183 |
| AGGAATTA | 0.17 |
| AACTCGCG | 0.0253 |
| CAGCCGGA | 0.33 |
| CAAGTTCC | 0.124 |
| ATCCGAGA | 0.346 |
| ATGCCGGC | 0.287 |
| TCGTACCA | -0.114 |
| CTCCTATA | -0.327 |
| AACGGTCG | 0.23 |

| Sequence | PBM E-score |
| --- | --- |
| TCGAGAAA | -0.271 |
| CCGAAAAG | 0.311 |
| GTCCGATA | 0.463 |
| CCCCGCTC | 0.0426 |
| GTTTCGAA | -0.219 |
| ATCATTCG | 0.0233 |
| AACCGGGA | 0.193 |
| TAGACCCA | -0.194 |
| CGCTCACG | 0.118 |
| CGACCACG | 0.0929 |
| AACGCGAA | 0.121 |
| CCCGGGAG | 0.299 |
| CGGACCAA | 0.383 |
| ACCCCGAT | 0.416 |
| TACGGTGA | 0.0448 |
| GATATGCA | 0.0359 |
| AGGCGATA | 0.119 |
| AGGACAAA | -0.016 |
| AATCGGCT | 0.314 |
| AACGGAGA | 0.357 |
| ATCCGGAA | 0.396 |
| AGCCAGGC | -0.141 |
| ATCGGGCA | 0.238 |
| GGGTCCGA | 0.38 |
| CTTCGGCC | 0.309 |

| Sequence | PBM E-score |
| --- | --- |
| ATACCTTA | -0.0965 |
| ACTTGAGA | -0.185 |
| CCGCCGTC | 0.151 |
| CTACTCCA | -0.0772 |
| CCGCCGGC | 0.373 |
| GGCCTCTA | -0.34 |
| AATCCTAC | -0.124 |
| CTTCTGAC | -0.224 |
| TGCAGACA | -0.233 |
| CCAAGCTA | -0.112 |
| GACGGACA | 0.325 |
| AACCCGGA | 0.371 |
| GATGAGGC | -0.0801 |
| CAACGGAA | 0.285 |
| CGGACGGC | 0.327 |
| ATTTTCGA | -0.0541 |
| ACCGAGAA | 0.271 |
| GGGTTACA | 0.0182 |
| ATAACCGA | 0.386 |
| CTTGCTCA | -0.129 |
| ATCTGAGA | -0.25 |
| CCGGAGTA | 0.435 |
| ATTCTCCA | -0.157 |
| GGACCCAA | 0.124 |
| ACTCCGAA | 0.397 |

| Sequence | PBM E-score |
| --- | --- |
| CCCCGGGG | 0.388 |
| TCCGAGGA | 0.384 |
| CACTGACG | -0.147 |
| AACGCCGT | 0.273 |
| CAATCCGG | 0.375 |
| AGACAAAC | -0.0936 |
| ACGCCGCC | 0.256 |
| GTTTCTAA | 0.105 |
| GTCGGGGA | 0.301 |
| AGCGCCGA | 0.372 |
| CCCGAAGA | 0.284 |
| GGTCCGAA | 0.434 |
| GAGGGAGC | -0.175 |
| GACCGGTA | 0.243 |
| CTTGGACA | -0.0486 |
| TCGGAAAA | 0.402 |
| ATCCGTAC | 0.147 |
| GGTCCGTA | 0.329 |
| GTCCGCTA | 0.37 |
| CAGTCCAC | -0.272 |
| AGGAGGTA | -0.044 |
| AGTTACTA | -0.128 |
| CCGGCCTC | 0.182 |
